Where a chain is given by its changes, count along the chain named. Whole data set: some 16,000 sequences, median “ka relative to ugcaugu” near 0.0091, cut for the highest 2% near 0.032. This is one part of a sample in which the highest values are shown more often than they occur.

T1: RBFOX1 RRM (Homo sapiens, UniProt Q9NWB1 109-208)
T1 sequence: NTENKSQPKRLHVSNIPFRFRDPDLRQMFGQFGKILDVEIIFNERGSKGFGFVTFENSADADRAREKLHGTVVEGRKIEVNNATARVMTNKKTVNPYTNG

B1: UCAAUCC (DNA:RNA)
RNA: GGGAGACCGGAAUUCAGAUUGUCCUCAAUCCUUAAAUCCCGUCGUAGCCACCA
DNA 1: CAATCTGAATTCCGGTCTCCC
DNA 2: TGGTGGCTACGACGGGATT
B2: UAUUGCC (DNA:RNA)
RNA: B1 RNA with C26A, A27U, A28U, U29G
DNA 1: CAATCTGAATTCCGGTCTCCC
DNA 2: TGGTGGCTACGACGGGATT
B3: UGUUAGC (DNA:RNA)
RNA: B1 RNA with C26G, A27U, A28U, U29A, C30G
DNA 1: CAATCTGAATTCCGGTCTCCC
DNA 2: TGGTGGCTACGACGGGATT
B4: GACUGAA (DNA:RNA)
RNA: GGGAGACCGGAAUUCAGAUUGUCCGACUGAAUUAAAUCCCGUCGUAGCCACCA
DNA 1: CAATCTGAATTCCGGTCTCCC
DNA 2: TGGTGGCTACGACGGGATT
B5: UUCAGCC (DNA:RNA)
RNA: B1 RNA with C26U, A27C, U29G
DNA 1: CAATCTGAATTCCGGTCTCCC
DNA 2: TGGTGGCTACGACGGGATT
B6: ACCUUCG (DNA:RNA)
RNA: B1 RNA with U25A, A27C, A28U, C31G
DNA 1: CAATCTGAATTCCGGTCTCCC
DNA 2: TGGTGGCTACGACGGGATT
B7: ACCUAAG (DNA:RNA)
RNA: B4 RNA with G25A, A26C, G29A, A31G
DNA 1: CAATCTGAATTCCGGTCTCCC
DNA 2: TGGTGGCTACGACGGGATT
B8: UUACAAU (DNA:RNA)
RNA: B1 RNA with C26U, A28C, U29A, C30A, C31U
DNA 1: CAATCTGAATTCCGGTCTCCC
DNA 2: TGGTGGCTACGACGGGATT
B9: GAUUGAC (DNA:RNA)
RNA: B4 RNA with C27U, A31C
DNA 1: CAATCTGAATTCCGGTCTCCC
DNA 2: TGGTGGCTACGACGGGATT
B10: UAGUCCU (DNA:RNA)
RNA: B4 RNA with G25U, C27G, G29C, A30C, A31U
DNA 1: CAATCTGAATTCCGGTCTCCC
DNA 2: TGGTGGCTACGACGGGATT
B11: GUACGUA (DNA:RNA)
RNA: B4 RNA with A26U, C27A, U28C, A30U
DNA 1: CAATCTGAATTCCGGTCTCCC
DNA 2: TGGTGGCTACGACGGGATT
B12: CUUUCCU (DNA:RNA)
RNA: B4 RNA with G25C, A26U, C27U, G29C, A30C, A31U
DNA 1: CAATCTGAATTCCGGTCTCCC
DNA 2: TGGTGGCTACGACGGGATT
B13: UCCUCGA (DNA:RNA)
RNA: B4 RNA with G25U, A26C, G29C, A30G
DNA 1: CAATCTGAATTCCGGTCTCCC
DNA 2: TGGTGGCTACGACGGGATT
B14: UGCUCGA (DNA:RNA)
RNA: B4 RNA with G25U, A26G, G29C, A30G
DNA 1: CAATCTGAATTCCGGTCTCCC
DNA 2: TGGTGGCTACGACGGGATT
B15: GUCUCGA (DNA:RNA)
RNA: B4 RNA with A26U, G29C, A30G
DNA 1: CAATCTGAATTCCGGTCTCCC
DNA 2: TGGTGGCTACGACGGGATT
B16: UCGUCGA (DNA:RNA)
RNA: B4 RNA with G25U, A26C, C27G, G29C, A30G
DNA 1: CAATCTGAATTCCGGTCTCCC
DNA 2: TGGTGGCTACGACGGGATT
B17: UGCUCGG (DNA:RNA)
RNA: B4 RNA with G25U, A26G, G29C, A30G, A31G
DNA 1: CAATCTGAATTCCGGTCTCCC
DNA 2: TGGTGGCTACGACGGGATT
B18: CGGCUCG (DNA:RNA)
RNA: B1 RNA with U25C, C26G, A27G, A28C, C31G
DNA 1: CAATCTGAATTCCGGTCTCCC
DNA 2: TGGTGGCTACGACGGGATT
B19: CGCUCGG (DNA:RNA)
RNA: B4 RNA with G25C, A26G, G29C, A30G, A31G
DNA 1: CAATCTGAATTCCGGTCTCCC
DNA 2: TGGTGGCTACGACGGGATT
B20: GGCUCGA (DNA:RNA)
RNA: B4 RNA with A26G, G29C, A30G
DNA 1: CAATCTGAATTCCGGTCTCCC
DNA 2: TGGTGGCTACGACGGGATT
B21: UCGUCGG (DNA:RNA)
RNA: B1 RNA with A27G, A28U, U29C, C30G, C31G
DNA 1: CAATCTGAATTCCGGTCTCCC
DNA 2: TGGTGGCTACGACGGGATT
B22: ACAGCUC (DNA:RNA)
RNA: B1 RNA with U25A, A28G, U29C, C30U
DNA 1: CAATCTGAATTCCGGTCTCCC
DNA 2: TGGTGGCTACGACGGGATT
B23: CUAUCUG (DNA:RNA)
RNA: B4 RNA with G25C, A26U, C27A, G29C, A30U, A31G
DNA 1: CAATCTGAATTCCGGTCTCCC
DNA 2: TGGTGGCTACGACGGGATT
B24: UAAGCGA (DNA:RNA)
RNA: B4 RNA with G25U, C27A, U28G, G29C, A30G
DNA 1: CAATCTGAATTCCGGTCTCCC
DNA 2: TGGTGGCTACGACGGGATT
B25: GGUCAGA (DNA:RNA)
RNA: B4 RNA with A26G, C27U, U28C, G29A, A30G
DNA 1: CAATCTGAATTCCGGTCTCCC
DNA 2: TGGTGGCTACGACGGGATT
B26: CAUUUGG (DNA:RNA)
RNA: B4 RNA with G25C, C27U, G29U, A30G, A31G
DNA 1: CAATCTGAATTCCGGTCTCCC
DNA 2: TGGTGGCTACGACGGGATT
B27: GACUAUC (DNA:RNA)
RNA: B4 RNA with G29A, A30U, A31C
DNA 1: CAATCTGAATTCCGGTCTCCC
DNA 2: TGGTGGCTACGACGGGATT
B28: AAAGUAC (DNA:RNA)
RNA: B1 RNA with U25A, C26A, A28G, C30A
DNA 1: CAATCTGAATTCCGGTCTCCC
DNA 2: TGGTGGCTACGACGGGATT
B29: AAAACUA (DNA:RNA)
RNA: B4 RNA with G25A, C27A, U28A, G29C, A30U
DNA 1: CAATCTGAATTCCGGTCTCCC
DNA 2: TGGTGGCTACGACGGGATT
B30: GAUCUCU (DNA:RNA)
RNA: B4 RNA with C27U, U28C, G29U, A30C, A31U
DNA 1: CAATCTGAATTCCGGTCTCCC
DNA 2: TGGTGGCTACGACGGGATT
B31: UUAAGUU (DNA:RNA)
RNA: B1 RNA with C26U, U29G, C30U, C31U
DNA 1: CAATCTGAATTCCGGTCTCCC
DNA 2: TGGTGGCTACGACGGGATT

The target in this test is T1, RBFOX1 RRM. In words: EMSA; HiTS-Eq, 1 nM pool, 10 min; buffer printed only for the single-RNA assays: 10 mM Tris pH 7.5, 150 mM NaCl, 3.4 mM EDTA, 0.001% NP-40, 30 C. Conditions: tags: His6 N-terminal (pET28a); label: 5' 32P. In outline: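 Purified wild-type or mutant RbFox RRM at increasing concentrations was equilibrated with 1 nM of 5′-radiolabelled RNA carrying 7 randomized nucleotides for 10 min in 50 µL. Unbound RNA was separated by 8% native PAGE and sequenced. Relative association constants came from read-count changes of each RNA species compared with the control reaction, normalised to the cognate motif.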
For orientation: A gel shift assay detects complexes by their altered migration in electrophoresis.
As for B1, the binding signal was 0.00161 KA relative to UGCAUGU.

As for B2, the binding signal is 0.012 KA relative to UGCAUGU.

As to B3, the binding signal is 0.0176 KA relative to UGCAUGU.

Turning to B4, the binding signal is 0.0274 KA relative to UGCAUGU.

As to B5, the binding signal was 0.0103 KA relative to UGCAUGU.

B6: the binding signal was 0.00839 KA relative to UGCAUGU.

As to B7, the binding signal is 0.00359 KA relative to UGCAUGU.

With B8, the binding signal is 0.00107 KA relative to UGCAUGU.

Turning to B9, the binding signal is 0.0228 KA relative to UGCAUGU.

B10: the binding signal was 0.00776 KA relative to UGCAUGU.

As for B11, the binding signal is 0.0085 KA relative to UGCAUGU.

For B12, the binding signal was 0.0054 KA relative to UGCAUGU.

On to B13, for which the binding signal is 0.00976 KA relative to UGCAUGU.

Consider B14, for which the binding signal was 0.0363 KA relative to UGCAUGU.

For the molecule B15, the binding signal was 0.0166 KA relative to UGCAUGU.

On to B16, for which the binding signal is 0.014 KA relative to UGCAUGU.

With B17, the binding signal was 0.0361 KA relative to UGCAUGU.

Take B18: the binding signal was 0.0112 KA relative to UGCAUGU.

As to B19, the binding signal is 0.0166 KA relative to UGCAUGU.

Take B20: the binding signal was 0.033 KA relative to UGCAUGU.

For B21, the binding signal was 0.0171 KA relative to UGCAUGU.

In the case of B22, the binding signal is 0.00303 KA relative to UGCAUGU.

For B23, the binding signal was 0.00983 KA relative to UGCAUGU.

With B24, the binding signal is 0.0108 KA relative to UGCAUGU.

For the molecule B25, the binding signal was 0.00171 KA relative to UGCAUGU.

With B26, the binding signal is 0.014 KA relative to UGCAUGU.

B27: the binding signal was 0.00429 KA relative to UGCAUGU.

With B28, the binding signal was 0.00371 KA relative to UGCAUGU.

With B29, the binding signal is 0.00178 KA relative to UGCAUGU.

As to B30, the binding signal is 0.0194 KA relative to UGCAUGU.

In the case of B31, the binding signal was 0.0109 KA relative to UGCAUGU.

For the origin of these results see paper PMC9911399, “Two distinct binding modes provide the RNA-binding protein RbFox with extraordinary sequence specificity”.
